BCR signal inh = inhibitors of chronic active B-cell receptor signaling; 340,000 tested, 0.05% active; Potency, µM (doses to about 46.1 µM), inactives show at the highest dose activity change, negative = inhibition, most hits filed as inhibitors; ABC-DLBCL IkBa-CBG/CBR reporter, luminescence ratio, 4 h; AID 493014; active = well fitted inhibition curve with a large enough effect in the signal ratio, with a control signal flat, not every such curve was filed as active; inconclusive = small, poorly fitted or top-dose-only effect, or effect the other way, or a change in a side signal; the % refers to the signal ratio;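 note: potency is the fitted concentration of half-maximal effect; plate controls were basal doxycycline-induced cells for no effect and cells given 10 µM MG132 for full effect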
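TMD8 human ABC-DLBCL cells with doxycycline-inducible IκBα–green luciferase fusion and unfused red luciferase, in 0.5% FBS medium; compounds up to 46 uM, 4 h at 37C. Green/red luminescence ratio, filter-overlap corrected, fitted to concentration-response curves.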
DT40 TDP1 no CPT = qHTS for Inhibitors of human tyrosyl-DNA phosphodiesterase 1 (TDP1): qHTS in cells in absence of CPT | Potency, µM (doses to about 46.2 µM), for the others: at the highest dose activity change, negative = growth inhibition, hits mostly inhibitors | 420,000 tested, 15% active | DT40 Tdp1-/- hTDP1 cells, no CPT, ATP luminescence, 48 h; note: potency is the fitted concentration of half-maximal effect; % is set by controls: 0 for no effect and ±100 for the full control effect; nearly all actives have a fitted effect of over 55% in size
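Chicken DT40 Tdp1-/- cells complemented with human TDP1, screened without camptothecin (DMSO vehicle only), 400 cells/well. Compounds pin-transferred, cells incubated at 37 °C for at least 48 hr. Growth read as ATP-dependent luminescence (CellTiter-Glo, 30 min at RT).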
IL-1B inflam inh = inhibitors of inflammasome signaling (IL-1 beta secretion); activity change, % at 57.5 µM; 360,000 tested, 4.7% active; AID 743279; THP-1 LPS/ATP IL-1B secretion, AlphaLISA, 16 h; hits give low values; in the data active = activity change below about -50%; inconclusive = mostly about -30% to -49%; note: % is set by controls: 0 for no effect and ±100 for the full control effect
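Secreted IL-1B measured by AlphaLISA bead assay after 16 h compound exposure of THP-1 cells; compounds (final up to 57.5 uM) added 1 h before LPS (250 ng/mL) and ATP (1.25 mM) stimulation; lower signal means less secretion.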
SW480 rereplic = induces DNA re-replication in SW480 colon adenocarcinoma cells; Potency, µM (titrated, usually from 46.1 µM), without a hit: at the top dose re-replication activation, actives largely listed as activators; SW480 DNA re-replication, Hoechst DNA content imaging, 48 h; 340,000 tested, 1.8% active; note: potency is the fitted concentration of half-maximal effect; % of control where 0% means no effect; nearly all actives have a fitted effect of over 55% in size
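Image-based read-out: total Hoechst fluorescence of nuclei (405 nm excitation, 500-530 nm emission), with hits raising the fraction of high-intensity nuclei. SW480 colon cells incubated 48 hr with compounds at 37 C.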
MCF10A rerep = inducers of DNA re-replication in MCF 10A breast cells. 350,000 tested, 2.9% active. MCF 10A DNA re-replication, Hoechst nuclear intensity, 48 h. Potency, µM (top dose mostly 46.1 µM), inactives show at the highest dose activity, positive = re-replication, actives largely listed as activators. AID 624296; note: potency is the fitted concentration of half-maximal effect; % of control where 0% means no effect; nearly all actives have a fitted effect of over 50% in size
TDP1 cell CPT = DT40-hTDP1 cell growth loss with CPT. AID 686979. Potency, µM (top dose mostly 46.2 µM), inactives show at the top dose activity change, negative = growth inhibition, usual class: inhibitors. 420,000 tested, 12% active. chicken DT40 Tdp1-/-;hTDP1 cells + 20 nM CPT, ATP luminescence, 48 h; note: potency is the fitted concentration of half-maximal effect; % is set by controls: 0 for no effect and ±100 for the full control effect; nearly all actives have a fitted effect of over 55% in size
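Cell growth measured by CellTiter-Glo luminescence after a minimum 48 h, 37 C compound exposure with 20 nM CPT in Tdp1-knockout DT40 cells stably expressing hTDP1, seeded 400/well; qHTS titration format.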
* marks the source's active call; other numbers are inactive results; ? = inconclusive; / = no result shown; ! = not active in a repeat; [ ] = dose if it differs, or a comment. Sampled rows, rich in hits. Any-hit rate of the full collection: about 19%. Unless noted, calls come from the whole dose curve; as a rule, active = well fitted curve in the direction sought with a large enough effect; inconclusive = small, poorly fitted or top-dose-only effect, or another doubt; inactive = no such curve, though single readings can be large; an effect the other way counts as inactive or inconclusive.

SMILES | BCR signal inh | DT40 TDP1 no CPT | IL-1B inflam inh | SW480 rereplic | MCF10A rerep | TDP1 cell CPT
O=c1c2ccccc2ncn1Cc1ccc(Cl)cc1 | 2% | -12% | -13 | 3% | 8% | -23%
O=C1NC(=O)C2C3OC(C(Br)C3Br)C12 (stereo unspecified) | / | 1% | -6 | / | / | 10%
O=C(NNc1c([N+](=O)[O-])cc(C(F)(F)F)cc1[N+](=O)[O-])c1ccco1 | 17% | 23µM* | 0 | -10% | -2% | 26µM*
Cc1ccc(OCC(=O)N(Cc2ccc(N(C)C)cc2)C2CCS(=O)(=O)C2)cc1C (stereo unspecified) | ? | -24% | -72* | 11% | 8% | -10%
Cc1cccc(N(CC(=O)NC2CCCCC2)C(=O)c2csnn2)c1 | -13% | -15% | 4 | -5% | -4% | 0%
CCCCc1ccc2nc(NC(=O)OC)[nH]c2c1 | / | 0.057µM* | / | 0.13µM* | ? | 0.072µM*
CCN(CC)c1ncnc2c1cnn2-c1cc(Cl)ccc1C | ? | 21µM* | / | / | / | 21µM*
O=C(CCn1c2c(c3ccccc31)CCCC2)NNC(=O)c1ccccc1[N+](=O)[O-] | -8% | 7.3µM* | -3 | -4% | -3% | ?
Cc1ccc(Cl)cc1NC(=O)C1CCN(C(=O)c2cnn(-c3ccccc3)c2-n2cccc2)CC1 | / | 21µM* | / | / | / | -30%
CCc1nnc(SCC(=O)Nc2ccc(F)cc2)o1 | 0% | 20% | 29 | 0% | 0% | 1%
COc1cc(OC)cc(C(=O)N2CCN(C(=O)c3ccc(-c4ccccc4)cc3)CC2)c1 | -7% | ? | -68* | 2% | -3% | -22%
Cc1ccc(N2C(=O)NC(NC(=O)C3CC3)(C(F)(F)F)C2=O)cc1 (stereo unspecified) | ? | -15% | -8 | -1% | 3% | 19%
COc1cc2cnc(-c3ccccc3)c(C(=O)c3ccc(OCc4ccccc4)cc3)c2cc1OC | ? | ? | -22 | 17% | -1% | ?
CS(=O)(=O)N1CCN(C(=O)c2cc(-c3cccnc3)nc3ccc(Cl)cc23)CC1 | 1% | ? | 43 | 2% | 2% | 0%
C=C1C=C(C(F)F)n2ncc(C(=O)NCCc3ccc(Cl)cc3)c2N1 | / | ? | / | / | / | 13µM*
CC(C)=CCN1CCN(Cc2cccnc2)CC1CCO (stereo unspecified) | 8% | 21% | 17 | 24% | 1% | 5%
COCc1ccc(CN2CCCCC2C(=O)Nc2ccc(Oc3ccccc3)nc2)o1 (stereo unspecified) | ? | ? | 1 | 20% | 0% | ?
Cc1[nH]c(=O)[nH]c(=O)c1S(=O)(=O)Nc1cccc([N+](=O)[O-])c1C | ? | 0% | 4 | -2% | -5% | 13%
Cc1nc(NCc2ccccc2)c2cc[nH]c2n1 | ? | 12µM* | -14 | -17% | -6% | ?
Cc1ccc(SCCC(=O)N/N=C/c2cccnc2)cc1 | -12% | -23% | 58 | -9% | 0% | ?
O=C(Nc1ccc(Cl)cc1)Nc1ccc2c(c1)N1CCN=C1S2 | ? | 21µM* | -66* | 9% | ? | 23µM*
O=C(NCC(O)CO)c1c(I)c(C(=O)NCC(O)CO)c(I)c(N(CCO)C(=O)CO)c1I (stereo unspecified) | / | -11%[21.1 µM] | / | / | / | -1%[21.1 µM]
CC1(C)CC(=O)C(C=NCCO)=C(O)C1 | -2% | ? | 4 | -4% | 0% | 18µM*
CCCNC(=O)C1(C)CCCN(C(=O)c2cccc(C#N)c2)C1 (stereo unspecified) | / | -7% | 9 | / | / | 4%
CC(=O)N1CCN(C(=O)CCc2nc3ccccc3c(=O)[nH]2)CC1 | -13% | 8% | 9 | -14% | -3% | ?
SMILES | BCR signal inh | DT40 TDP1 no CPT | IL-1B inflam inh | SW480 rereplic | MCF10A rerep | TDP1 cell CPT
CCCN(CCC)c1nc(N)nc(C#N)n1 | / | 18µM* | / | / | / | ?
O=C1[C@H](Cc2ccccc2)NCCCC[C@@H](c2ccco2)N1Cc1ccccc1 | / | 13µM*! | -12 | -3% | 0% | ?
O=C(NC1CCN(Cc2ccccc2)CC1)c1ccccc1NS(=O)(=O)c1ccc(F)c(F)c1 | / | ? | 26 | -34% | -3% | -30%
COc1cccc(NC(=O)CNc2cc(S(=O)(=O)N3CCOCC3)ccc2N2CCCC2)c1 | 2% | ? | -1 | -18% | 17% | ?
COc1ccc2[nH]c3c(c2c1)CCN1C(=O)C(CC(=O)NCc2ccc(OC)c(OC)c2)C[C@H](C(=O)N2CCOCC2)[C@@]31CCC1CCCC1 (stereo partly specified) | -2% | ? | -19 | 6% | 9% | ?
COC(=O)c1ccc(/C=C2\SC(=S)N(CCCC(=O)N3CCOCC3)C2=O)cc1 | / | 7% | -8 | -20% | -23% | -3%
COc1ccc(C(=O)Nc2cc3cc(Cl)ccc3oc2=O)cc1OC | / | 2.9µM* | / | / | / | 5.8µM*
CCN(CC)CCn1c(NC(=O)c2ccc(C(F)(F)F)cc2)nc2ccccc21 | ? | ? | 48 | 1% | 21µM* | -3%
COc1ccc(O[C@@H]2O[C@H](COC(C)=O)[C@@H](OC(C)=O)[C@H](OC(C)=O)[C@H]2NC(C)=O)cc1 | -3% | 3% | 13 | -10% | 2% | 4%
O=C(c1ccc(Cl)cc1)N1CCC(c2ccncc2)CC1 | 15% | -72% | / | / | / | ?
O=C(NC(=S)N1CCN(c2ccc([N+](=O)[O-])cc2)CC1)c1ccccc1F | -16% | 21µM* | -10 | -2% | 10% | ?
CCc1nc(N)nc(N)c1-c1ccc(Cl)cc1 | -17% | 0.65µM* | -25 | ? | 64% | 0.94µM*
Cn1c(=O)c2c(nc(N3CCOCC3)n2C/C=C/c2ccccc2)n(C)c1=O | -29% | ? | 22 | -12% | -1% | ?
CC(C)c1ccccc1NC(=O)C1CC(=O)N(C2CCCC2)C1 (stereo unspecified) | 2% | 27% | 19 | -13% | 8% | -17%
COCc1cn(CC[C@@H]2CC[C@@H](NC(=O)Nc3ccc4c(c3)OCO4)[C@@H](CO)O2)nn1 | / | -2% | 30 | / | / | 4%
Cc1cc(C(C)(C)C)cc(S(=O)(=O)Nc2cccc(C(=O)O)c2)c1C | -3% | -10% | 44 | -2% | -2% | -3%
C=CCOc1ccc(C=CC(=O)c2c(O)c(OC)c(OC)c(OC)c2OC)cc1 | / | 16µM* | -102* | 18% | ? | 16µM*
CCC(Cc1ccccc1)NC(=O)Cn1ncc2c3ccccc3n(Cc3ccc(F)cc3)c2c1=O (stereo unspecified) | / | 8.2µM* | / | / | / | 8.2µM*
